We go through ten compounds from PubChem BioAssay (NCATS).

Inconclusive results are not listed. Active and inactive are the calls of the source. Unless noted, calls follow the shape of the dose curve; as a rule, active = well fitted curve in the direction sought with a large enough effect; inconclusive = small, poorly fitted or top-dose-only effect, or another doubt; inactive = no such curve, though single readings can be large; an effect the other way counts as inactive or inconclusive.

A short description of experiment [1]: qHTS drug screen for cell cycle checkpoint inhibitors in PARPi-resistant BRCA-mutant ovarian cancer cell lines. (AID 1963452; calls by dose curve). Particulars: PEO1/OlaR viability, CellTiter-Glo luminescence, 96 h, stronger effect = lower value. An outline of the steps: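 PEO1, PEO4 and PEO1/OlaR ovarian cancer cells, 600 per well, exposed 96 h at 37C to a dilution series. Viability read by CellTiter-Glo luminescence, normalized to DMSO and empty wells; activity summarized as Z-AUC.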
(qHTS replaces the single test concentration by a dilution series.)

Experiment [2] can be described thus: Viability counterscreen for antagonist of constitutive androstane receptor (CAR) against the NCATS DSHEA and TCM libraries (AID 1794837).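 Also: compound exposure lasted 24 h before viability reading; 0% is about no effect.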 Particulars: CAR reporter cell line viability counterscreen, qHTS; series mostly up to 40 µM. The procedure, abridged: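 HepG2-CYP2B6-hCAR cells, 2,500/well, were exposed 24 hr at 37C to substances together with 48 uM CITCO (final). Viability was read as CellTiter-Fluor fluorescence (Ex/Em 405/540 nm) after 1 hr.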

The nature of experiment [3]: HepG2 viability counterscreen (readout 2: ATP content) against the NCATS DSHEA and TCM libraries (AID 1794840). Also: 0% is about no effect. The note with it: ATP content luminescence; series mostly up to 27.3 µM. The procedure, abridged:
(§1)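 HepG2 cells, 1,000/well, attached ~4 h, then exposed ~24 h at 37C to substances. Protease activity read by fluorescence of 25 uM GF-AFC (Ex/Em 380/510 nm) after 30 min; ATP then by CellTiter-Glo luminescence.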

A short description of experiment [4]: HepG2 viability counterscreen (readout 1: protease activity) against the NCATS DSHEA and TCM libraries (AID 1794841).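 Also: cells exposed to compounds for about 24 h before the protease read; 0% is about no effect.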 The note with it: qHTS concentration series; series mostly up to 27.3 µM. The procedure, abridged:
as §1
On the technique in general: The purpose of a counterscreen is to sort out artefacts and off-target activity.

For experiment [5], the target named is Cytochrome P450 2C9 (Homo sapiens) (UniProt P11712). Put plainly: qHTS for inhibitors of CYP2C9 against the NCATS DSHEA and TCM libraries (AID 1919973). Also: potency is read from the fitted curve at half-maximal effect. Particulars: recombinant CYP2C9 enzyme activity, luminescence; series mostly up to 34.1 µM. The procedure, abridged: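 Luminescent P450-Glo readout. Enzyme plus pro-luciferin substrate in manufacturer buffer (typically 100 mM KPO4); 15 min RT preincubation; 1x NADPH regenerating system, 30-45 min RT in the dark; detection reagent 30 min.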
Sequence of Cytochrome P450 2C9 (Homo sapiens) (P11712 whole entry, looked up): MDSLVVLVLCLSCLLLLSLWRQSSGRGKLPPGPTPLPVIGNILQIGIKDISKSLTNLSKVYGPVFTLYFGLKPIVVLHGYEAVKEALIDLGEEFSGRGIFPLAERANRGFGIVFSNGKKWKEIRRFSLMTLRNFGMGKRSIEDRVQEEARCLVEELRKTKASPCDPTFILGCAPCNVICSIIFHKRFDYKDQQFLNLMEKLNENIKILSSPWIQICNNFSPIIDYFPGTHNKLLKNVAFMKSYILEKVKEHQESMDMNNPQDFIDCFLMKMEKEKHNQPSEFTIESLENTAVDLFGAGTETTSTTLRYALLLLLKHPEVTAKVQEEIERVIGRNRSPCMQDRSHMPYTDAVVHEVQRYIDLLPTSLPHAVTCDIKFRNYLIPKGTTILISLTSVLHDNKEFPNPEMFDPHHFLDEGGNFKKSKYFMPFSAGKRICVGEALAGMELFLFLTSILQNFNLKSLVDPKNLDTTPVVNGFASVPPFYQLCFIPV

A short description of experiment [6]: KB-3-1 P-gp reporter qHTS against the NCATS DSHEA and TCM libraries (AID 1919975). Also: 0% is about no effect. Particulars: KB-3-1 parental cells, CellTiter-Glo luminescence viability, 72 h; series mostly up to 26.1 µM. An outline of the steps:
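Parental KB-3-1 cells, 500 cells/well, in DMEM with 10% FBS, exposed 72 h at 37 C to compounds in concentration-response. Viability read by CellTiter-Glo luminescence after 30 min at room temperature.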

Experiment [7] can be described thus: qHTS Counterscreen for compound interference against the NCATS DSHEA and TCM libraries (AID 1919978).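 Also: compounds preincubated with 1 µM D-luciferin or buffer before detection reagent; % of control where 0% means no effect.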 The note with it: firefly luciferase detection reagent interference, luminescence. The procedure, abridged: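 Firefly luciferase detection reagent was added after compounds (19.5 nM–39.8 uM final) had been incubated 15 min at room temperature with 1 uM D-luciferin or with 100 mM phosphate buffer alone. Luminescence was read after 30 min at room temperature.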

Experiment [8] can be described thus: Dual reporter qHTS for agonist of Pregnane X Receptor (hPXR) against the NCATS DSHEA and TCM libraries: Fluorescence readout (AID 1920058). Also: 0% is about no effect. Particulars: PXR dual reporter cells; series mostly up to 40 µM. The procedure, abridged: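 hPXR-Luc HepG2 cells (2000/well) in phenol red-free medium with charcoal-stripped FBS attached for 5 h, then were exposed to compounds for about 24 h at 37 °C. Viability was read by CellTiter-Fluor fluorescence (Ex/Em 405/540 nm) after 1 h.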

In experiment [9] the target is Nuclear receptor subfamily 1 group I member 2 (Homo sapiens) (UniProt O75469). Put plainly: Dual reporter qHTS for antagonist of Pregnane X Receptor (hPXR) against the NCATS DSHEA and TCM libraries: Luminescence Readout (AID 1920060). Also: 0% is about no effect. The note with it: hPXR dual reporter cells, luciferase luminescence, antagonist mode; series mostly up to 40 µM. The procedure, abridged: (§2)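 In antagonist mode, 2 uM rifampicin was added to hPXR-Luc HepG2 cells alongside test substances, incubated 24 h at 37 C; luminescence gave reporter activity, and CellTiter-Fluor fluorescence (405/540 nm) gave viability.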
Sequence of Nuclear receptor subfamily 1 group I member 2 (Homo sapiens) (O75469 whole entry, looked up): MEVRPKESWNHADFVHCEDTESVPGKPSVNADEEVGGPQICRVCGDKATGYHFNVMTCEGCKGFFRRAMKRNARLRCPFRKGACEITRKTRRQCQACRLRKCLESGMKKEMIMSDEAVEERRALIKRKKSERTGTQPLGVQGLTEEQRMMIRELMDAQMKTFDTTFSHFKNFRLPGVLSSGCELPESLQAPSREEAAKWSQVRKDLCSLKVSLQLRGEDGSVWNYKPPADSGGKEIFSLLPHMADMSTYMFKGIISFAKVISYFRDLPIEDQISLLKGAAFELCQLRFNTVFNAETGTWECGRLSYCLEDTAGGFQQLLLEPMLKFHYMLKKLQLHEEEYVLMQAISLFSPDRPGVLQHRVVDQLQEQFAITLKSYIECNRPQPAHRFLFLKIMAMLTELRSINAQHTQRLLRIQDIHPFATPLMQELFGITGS

Experiment [10] can be described thus: Dual reporter qHTS for antagonist of Pregnane X Receptor (hPXR) against the NCATS DSHEA and TCM libraries: Fluorescence Readout (AID 1920061). Also: 0% is about no effect. The note with it: PXR dual reporter cells, antagonist mode; series mostly up to 40 µM. An outline of the steps: as §2
Experiment [11] concerns the target Muscarinic acetylcholine receptor M1 (Rattus norvegicus) (UniProt P08482). Put plainly: qHTS Assay for Antagonists of Acetylcholine Muscarinic M1 Receptor: Measurement of IP-One Response (AID 944). Also: nearly all actives have a fitted effect of over 75% in size. Also: potency is read from the fitted curve at half-maximal effect. The note with it: CHO-M1 cells, IP-One HTRF, antagonist mode; series mostly up to 46.1 µM. The procedure, abridged: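 CHO cells expressing rat M1 receptor, recovered overnight, were pre-incubated 10 min with compound, then stimulated 30 min with carbachol at EC80 (200 nM) in LiCl-containing buffer, pH 7.4. IP1 accumulation was read by HTRF (620/665 nm).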

The next experiment deals with 3D7. Put plainly: qHTS profiling for inhibitors of Plasmodium falciparum proliferation (AID 504749).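 Also: 0% = DMSO vehicle and full inhibition = artemisinin control; nearly all actives have a fitted effect of over 60% in size.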 The note with it: P. falciparum in erythrocytes, SYBR Green DNA, 72 h; series mostly up to 28.7 µM. The procedure, abridged:
(§3)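 Readout was DNA-dye fluorescence from lysed cultures, ex 485/em 535 nm. Parasitized red cells had grown 72 h with compound; data scaled between 0.29 uM artemisinin and DMSO wells and corrected using vehicle-only plates.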

The test system of a further experiment is AS120. Described as above. Particulars: P. falciparum in erythrocytes, SYBR Green DNA, 72 h; series mostly up to 28.7 µM. The procedure, abridged:
as §3

A further experiment deals with ATS189. The description is as above. Particulars: P. falciparum in erythrocytes, SYBR Green DNA, 72 h; series mostly up to 28.7 µM. The procedure, abridged:
as §3

For another experiment, the system named is CP185. Described as above. The note with it: P. falciparum in erythrocytes, SYBR Green DNA, 72 h; series mostly up to 28.7 µM. An outline of the steps:
as §3

In another experiment the test system is CP247. The experiment is described as above. Particulars: P. falciparum in erythrocytes, SYBR Green DNA, 72 h; series mostly up to 28.7 µM. An outline of the steps: as §3
The next experiment has as its system DFO2036. The description is as above. Particulars: P. falciparum in erythrocytes, SYBR Green DNA, 72 h; series mostly up to 28.7 µM. An outline of the steps: as §3
The subject of a further experiment is HB3. The description is as above. Particulars: P. falciparum in erythrocytes, SYBR Green DNA, 72 h; series mostly up to 28.7 µM. An outline of the steps: as §3
The test system of the next experiment is PC49. Described as above. The note with it: P. falciparum in erythrocytes, SYBR Green DNA, 72 h; series mostly up to 28.7 µM. An outline of the steps: as §3
The next experiment concerns TAB109. The description is as above. The note with it: P. falciparum in erythrocytes, SYBR Green DNA, 72 h; series mostly up to 12.8 µM. The procedure, abridged: as §3

Sequence of Muscarinic acetylcholine receptor M1 (Rattus norvegicus) (P08482 whole entry, looked up): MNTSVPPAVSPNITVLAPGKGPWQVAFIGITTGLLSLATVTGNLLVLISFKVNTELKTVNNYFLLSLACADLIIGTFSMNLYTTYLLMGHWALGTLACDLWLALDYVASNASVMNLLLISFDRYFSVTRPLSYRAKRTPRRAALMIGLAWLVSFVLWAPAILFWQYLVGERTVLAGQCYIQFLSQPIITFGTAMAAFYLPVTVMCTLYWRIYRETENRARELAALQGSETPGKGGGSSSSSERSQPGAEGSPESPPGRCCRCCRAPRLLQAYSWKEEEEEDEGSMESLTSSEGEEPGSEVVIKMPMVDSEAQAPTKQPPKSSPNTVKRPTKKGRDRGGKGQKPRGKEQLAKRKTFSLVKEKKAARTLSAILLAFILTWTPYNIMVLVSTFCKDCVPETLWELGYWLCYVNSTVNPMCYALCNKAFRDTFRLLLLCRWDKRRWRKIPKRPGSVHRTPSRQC

Consider `O=C(O)C1=CCCN(CCOC(c2ccc(C(F)(F)F)cc2)c2ccc(C(F)(F)F)cc2)C1`, for which the Z-AUC was -1.16 (inactive) in experiment [1], -0.857 in [1] (measured here: PEO1 parental Z-AUC) and -0.457 in experiment [1] (measured here: PEO4 Z-AUC).

As for `COc1ccc2c(c1O)-c1c(OC)c(OC)cc3c1[C@H](C2)N(C)CC3`, the compound was classed as inactive in [2], in experiment [3], in experiment [4], in experiment [6], in [8] and in [9]. Moreover, in experiment [10], the compound was called inactive. For the same compound, the Potency result in experiment [5] is “inactive”. Besides, in experiment [7], the max response is 1.18% (inactive).

With `O=C(OC1CCN(CCCl)CC1)C(c1ccccc1)c1ccccc1`, the Potency in [11] is 0.562 µM (active).

On to `COc1cc2c(cc1O)CC1c3c(cc(O)c(OC)c3-2)CCN1C` (stereo not given), for which the compound was classed as inactive in experiment [2], in experiment [3], in experiment [4], in experiment [6], in experiment [8] and in experiment [9]. Further, in [10], the outcome was inactive. Besides, in [5], the Potency is 10 µM (active). Also, the max response in experiment [7] was 0.642% (inactive).

Turning to `C[C@]12CC[C@H](O)CC1=CCC1C2CC[C@]2(C)C(=O)CC[C@@H]12` (stereo not given in full), the Potency result with 3D7, in the experiment on AS120, in the experiment with ATS189, in the experiment on CP185, in the experiment on CP247 and with DFO2036 was “inactive” throughout. Further, the Potency entry in the experiment on HB3, in the experiment with PC49 and in the experiment on TAB109 was “inactive” each time.

As for `C=CCc1ccc2c(c1)OCO2`, the outcome in [2], in experiment [3], in [4], in [6], in experiment [8] and in experiment [9] was inactive. Moreover, the result in experiment [10] was inactive. Further, the Potency entry in experiment [5] is “inactive”. Further, in experiment [7], the max response was 0.591% (inactive).

With `C[C@@]12CC[C@H]3[C@@H](CC[C@@H]4C[C@H]5S[C@H]5C[C@]43C)[C@H]1CC[C@H]2O`, the Potency result in the experiment with 3D7, in the experiment with AS120, with ATS189, with CP185, in the experiment with CP247 and in the experiment with DFO2036 was “inactive” throughout. Also, the Potency result in the experiment on HB3, in the experiment on PC49 and with TAB109 was “inactive” each time.

With `CS(=N)(=O)CC[C@@H](N)C(=O)O` (stereo not given in full), the Potency entry in [11] is “inactive”.

Take `C[C@H](N)[C@@H](O)c1ccccc1`: the Potency entry with 3D7, in the experiment with AS120, in the experiment with ATS189, in the experiment on CP185, with CP247 and with DFO2036 was “inactive” throughout. The Potency entry with HB3, in the experiment with PC49 and in the experiment on TAB109 was “inactive” throughout.

In the case of `COc1ccc2c(c1OC)C(=O)O[C@H]2[C@H]1c2cc3c(cc2CCN1C)OCO3`, the Potency entry in experiment [11] was “inactive”.
